# Sampled rows, rich in hits. Any-hit rate of the full collection: about 3.8%.
# KAT2A inh = qHTS Assay for Inhibitors of GCN5L2; Histone acetyltransferase KAT2A (Homo sapiens), Q92830; GCN5L2 HAT assay, ThioGlo1 CoA-SH fluorescence; Potency, µM (doses to about 58.9 µM), without a hit: at the highest dose activity change, negative = inhibition, usual class: inhibitors; 390,000 compounds, 0.21% hits; AID 504327, 2011
#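 Fluorescence readout, Ex340nm/Em540nm: ThioGlo1 (50uM final) reacts with free CoA thiol released as 20nM GCN5L2 acetylates H3(1-25) peptide (75uM) using acetyl-CoA (70uM). Compound and enzyme sat 15 min beforehand; 20 min room-temperature reaction.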
# TrxR1 substrate = qHTS Assay for Substrates of Mammalian Selenoprotein Thioredoxin Reductase 1 (TrxR1): qHTS | Potency, µM (top dose mostly 114 µM), inactives show top-dose activity change, negative = substrate turnover | purified TrxR1 substrate turnover, NADPH consumption readout | 390,000 compounds, 0.01% hits; note: nearly all actives have a fitted effect of over 50% in size
#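 Rat TrxR1, dispensed at 90 nM, was prereduced with 400 uM NADPH (final) for 5 min at ~22 deg C, then incubated with compound 15 min before 400 uM selenite. A first-read NADPH fluorescence drop versus no-compound background flagged substrates.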
# TrxR1 inh = qHTS Assay for Inhibitors of Mammalian Selenoprotein Thioredoxin Reductase 1 (TrxR1): qHTS. Thioredoxin reductase 1, cytoplasmic (Rattus norvegicus), O89049. recombinant rTrxR1, NADPH fluorescence consumption, selenite substrate. Potency, µM (top dose mostly 114 µM), inactives show at the highest dose activity change, negative = inhibition, hits mostly inhibitors. 390,000 compounds, 1% hits. AID 588453, 2011; note: nearly all actives have a fitted effect of over 65% in size
#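 Rat TrxR1 (90 nM in the dispensed reagent) was pre-reduced with 400 uM NADPH for 5 min at room temperature, then incubated with compound for 15 min. After 400 uM selenite was added, NADPH fluorescence (Ex 340/Em 450 nm) was followed for 8 min.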
# Sfp inh = qHTS Assay for Inhibitors of Bacillus subtilis Sfp phosphopantetheinyl transferase (PPTase); Biochemical Sfp PPTase activity, qHTS; Potency, µM, for inactives: largest response in the series, negative = inhibition, usual class: inhibitors; 310,000 compounds, 3.5% hits; AID 1490, 2009;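 note: the enzyme is Sfp with the accession as filed and its product quenches rhodamine fluorescence; 0% = enzyme reaction without inhibitor and -100% = no enzyme wells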
#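 Fluorescence-quenching assay: 15 nM Sfp-PPTase preincubated 15 min at room temperature with compound, then 5 uM rhodamine-CoA and 12.5 uM BHQ-2-labelled YbbR peptide added. Fluorescence (ex 525/em 598 nm) read at start and after 30 min; difference gives rate.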
# VDR inhibitor = Inhibitors of the vitamin D receptor (VDR): qHTS; Vitamin D3 receptor (Homo sapiens), P11473; VDR-SRC2-3 peptide fluorescence polarization, 2 h; Potency, µM, for inactives: max response, negative = inhibition, hits mostly inhibitors; 400,000 compounds, 0.93% hits; AID 504847, 2011
#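 Fluorescence polarization assay of small-molecule disruption of VDR binding to coregulator peptide SRC2-3. Compounds and controls pin-transferred, then read after 2 h incubation at ambient room temperature.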
# GLS inh = qHTS for Inhibitors of Glutaminase (GLS); Glutaminase kidney isoform, mitochondrial (Homo sapiens), O94925; GLS enzymatic activity, qHTS titration; Potency, µM (titrated, usually from 45.5 µM), inactives show at the highest dose activity change, negative = inhibition, usual class: inhibitors; 410,000 compounds, 0.21% hits
# Target sequence (O94925 whole entry, looked up, canonical isoform): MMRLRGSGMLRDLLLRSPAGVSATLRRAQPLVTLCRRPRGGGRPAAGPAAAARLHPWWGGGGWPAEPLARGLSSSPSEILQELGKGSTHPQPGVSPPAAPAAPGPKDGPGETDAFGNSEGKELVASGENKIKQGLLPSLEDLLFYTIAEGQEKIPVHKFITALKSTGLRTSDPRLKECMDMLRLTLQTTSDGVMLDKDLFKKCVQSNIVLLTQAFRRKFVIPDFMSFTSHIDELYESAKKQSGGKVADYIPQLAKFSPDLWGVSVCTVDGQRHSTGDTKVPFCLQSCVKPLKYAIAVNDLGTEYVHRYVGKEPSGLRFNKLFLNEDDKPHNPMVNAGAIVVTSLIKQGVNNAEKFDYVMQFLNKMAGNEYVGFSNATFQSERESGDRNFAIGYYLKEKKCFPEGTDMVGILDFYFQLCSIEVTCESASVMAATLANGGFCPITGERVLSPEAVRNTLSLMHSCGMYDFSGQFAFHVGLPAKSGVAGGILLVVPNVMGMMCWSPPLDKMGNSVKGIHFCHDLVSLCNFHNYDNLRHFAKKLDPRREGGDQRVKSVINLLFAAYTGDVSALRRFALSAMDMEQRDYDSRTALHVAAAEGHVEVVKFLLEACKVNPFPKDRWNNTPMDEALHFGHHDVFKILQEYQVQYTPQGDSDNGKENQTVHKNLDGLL
#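 Read-out is an Amplex red fluorescence increase coupled through glutamate oxidase and HRP, measured before and after 30 min room-temperature incubation. hKGA is in 45 mM KH2PO4 (pH 8.2) with 0.02% Tween-20; glutamine added as 1mM solution.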
# Starred values were filed as active, the others as inactive; ? = inconclusive; . = not tested or not shown; ! = not confirmed by another sample; [ ] = remark or other dose. Calls come from the whole dose curve; as a rule, active = well fitted curve in the direction sought with a large enough effect; inconclusive = small, poorly fitted or top-dose-only effect, or another doubt; inactive = no such curve, though single readings can be large; an effect the other way counts as inactive or inconclusive. Unless noted, % is set by controls: 0 for no effect and ±100 for the full control effect; potency is the fitted concentration of half-maximal effect.
SMILES,KAT2A inh,TrxR1 substrate,TrxR1 inh,Sfp inh,VDR inhibitor,GLS inh
Cc1ccc(CN(CC(=O)NC2CCCC2)C(=O)CSc2nnc(COc3ccccc3)o2)cc1,-18.1%,-3.7%,4.1%,-4.6%,-16.4%,-9.2%
O=C(NNC(=O)c1cccnc1)NC1CCCCC1,-4.3%,-9.9%,6.9%,12.7%,-22.0%,-2.9%
Cc1ccc(-c2nc(C3CCN(S(=O)(=O)c4ccc(C(C)(C)C)cc4)CC3)no2)cc1,2.4%,5.4%,15.8%,25.4%,8.0%,0.7%
Cc1nc(N2CCN(C)CC2)c2sc(=S)n(-c3ccccc3)c2n1,0.2%,7.4%[57.1 µM],16.1%[57.1 µM],-12.1%,-17.2%,2.2%
CCCCCn1cnc2c(=S)nc(N)[nH]c21,-16.6%,-11.4%[57.1 µM],-1.4%[2.29 µM],2.51µM*,-27.1%,-18.3%
Cc1ccc(Cn2c(/C=C/c3ccco3)nc3ccccc32)cc1,-8.5%,-1.8%,6.7%,?,-1.1%,3.6%
O=S(=O)(Nc1cccc2ccccc12)c1cccs1,-5.9%,2.6%,3.8%,6.3%,9.2%,21.9%
S=c1[nH]nc(COc2ccc3c(c2)OCO3)n1-c1ccccc1,-3.5%,-9.5%,-30.2%,39.8µM*,-2.8%,-0.8%
COC(=O)Cc1c(C)c2cc3c(c(C)c2oc1=O)OCN(CCc1ccc(OC)cc1)C3,31.6µM*,351.4%,79.4µM*,.,10.7%,6.3%
Cc1ccc(N2C(=O)CS(=O)(=O)CC2=O)cc1,-13.9%,7.9%[57.1 µM],4.47µM*,6.5%,5.0%,0.4%
C/C=C/c1ccc(OCC(O)CNCCc2ccc(OC)cc2)c(OC)c1 (configuration not stated),-20.1%,1.8%,-3.0%,79.4µM*,13.6%,-0.7%
CSc1ccc(C(=S)N2CCN(C(c3ccccc3)c3ccccc3)CC2)cc1,-12.1%,-5.8%,-2.5%,35.5µM*,?,.
COC(=O)C1=C[C@@H](C(=O)OC)C2C3=C(C(=O)C24CCCCC4)[C@H](C)n2c(=O)n(-c4ccccc4)c(=O)n2[C@@H]3C1 (some centres not stated),.,1.2%,16.1%,18.5%,10.5%,-6.4%
Cc1nnc(N/N=C/C(C)c2ccccc2)[nH]c1=O (configuration not stated),-4.6%,6.0%,9.2%,79.4µM*,6.0%,-3.0%
CN1/C(=C/C(=O)c2cccs2)Sc2ccccc21,1.1%,.,.,-12.9%,.,.
O=C(CSc1nnnn1C1CCCCC1)Nc1ccccc1F,-5.4%,-5.1%,1.2%,22.4%,-8.4%,1.0%
NC(=O)c1cnn2c(C(F)(F)F)cc(-c3ccccc3)nc12,.,7.1%[57.1 µM],9.0%[57.1 µM],10.0%,1.9%,-0.9%
COC(=O)N1C(=O)[C@](c2ccc(Cl)cc2)(C(C)C)N1C(=O)OC,-3.5%,4.2%,7.94µM*,-4.3%,?,3.3%
CN(C(=O)c1ccc(NC(=O)Cc2ccc(NC(=O)C3CCN(C(=O)CCc4ccccc4)CC3)cc2)cc1)C1CC1,1.1%,3.4%,20.0%,.,-5.3%,2.4%
CCCC1=NN2C(=N)/C(=C\c3ccc(SCc4ccco4)o3)C(=O)N=C2S1,?,-18.9%,?,56.2µM*,1.7%,-14.0%
CC(=O)N1CCN(c2ncnc3sc(-c4ccccc4)cc23)CC1,-10.8%,11.8%,20.4%,11.9%,-15.6%,2.9%
Cc1cc(C)nc(/N=C2/NC(=O)CS2)n1,1.2%,-9.0%,47.6%[57.1 µM],31.6µM*,?,2.8%
CC1(c2ccc3c(c2)OCCCO3)NC(=O)N(CC(=O)Nc2cccc(C#N)c2)C1=O (configuration not stated),-4.3%,-3.8%,-2.4%,.,0.3%,0.6%
O=[N+]([O-])c1cc(S(=O)(=O)Nc2ccccc2)ccc1N1CCN(c2ccc(O)cc2)CC1,-1.2%,-7.6%,7.9%,56.2µM*,-6.5%,-3.9%
COc1cc(NC(=O)c2ccc(N3CCCC3=O)cc2)cc(OC)c1,-0.1%,-3.1%[11.4 µM],-11.1%[11.4 µM],.,1.7%,4.0%
SMILES,KAT2A inh,TrxR1 substrate,TrxR1 inh,Sfp inh,VDR inhibitor,GLS inh
Cc1cccc(N2CCCn3c2nc2c3c(=O)[nH]c(=O)n2C)c1,-7.0%,-5.6%,1.0%,3.7%,13.6%,-0.4%
CCN1CCc2c(sc(NC(=S)NC(=O)c3ccco3)c2C(N)=O)C1,-13.3%,-5.7%[57.1 µM],-6.5%[57.1 µM],22.4µM*,-10.7%,-12.7%
CN(C)c1cccc2c(/C=N/O)ccc(N(C)C)c12,-5.1%,0.5%[57.1 µM],4.7%[57.1 µM],19.6%,1.6%,15.8%
NC(=O)c1c(NC(NC(=O)c2ccco2)(C(F)(F)F)C(F)(F)F)sc2c1CCCC2,-13.1%,4.8%,?,22.4µM*,-9.1%,1.0%
COc1ccc(C(C)=O)cc1COC(=O)c1ccc2c(c1)OCCO2,2.1%,-3.9%,56.2µM*,.,-6.5%,0.1%
Cc1csc2nc(CSc3nc4ccccc4o3)cn12,1.5%,-7.5%,3.0%,56.2µM*,-7.5%,9.6%
CN(c1ccc(OCC(=O)OCC(=O)Nc2ccccc2)cc1)S(=O)(=O)c1cccs1,10µM*,-0.5%,9.5%,35.7%,3.0%,4.6%
CC(=O)N[C@@H](CSC/C=C(\C)CCC=C(C)C)C(=O)O,6.7%,.,.,44.7µM*!,0.1%,.
CCOc1ccccc1N(CC(=O)NC1CCCCC1)C(=O)CNC(=O)c1ccco1,0.4%,1.4%,-14.8%,6.6%,5.9%,-3.3%
CCOC(=O)C(Cc1c[nH]c2ccccc12)NC(=O)COc1ccc(CC)cc1 (configuration not stated),1.7%,5.3%,14.8%,.,-6.3%,-0.7%
CCC1C/C(=C/c2ccco2)C(=O)/C(=C/c2ccco2)C1 (configuration not stated),1.0%,.,.,31.6µM*,.,.
CCc1c(C(=O)NNC(=S)NCC(C)C)csc1C,.,7.1%,2.6%,7.9%,8.7%,4.6%
COc1ccccc1CN1CC(C(=O)NCCc2ncccc2C)CCC1=O (configuration not stated),-10.7%,2.7%,31.3%,5.8%,-16.8%,17.1%
Nc1nonc1C(=O)NCCN=Cc1ccccc1O,-5.6%,-5.3%,-7.0%,89.1µM*,0.7%,20.2%

# High-throughput results (PubChem)
